Screening results deposited in PubChem BioAssay by National Center for Advancing Translational Sciences (NCATS).
This excerpt belongs to a sample that is enriched for hits.
FBPA Giardia inh: qHTS Assay for Inhibitors of Fructose-1,6-bisphosphate Aldolase from Giardia Lamblia; purified Giardia FBPA; Potency, µM (titrated, usually from 59.6 µM), usual class: inhibitors; 0.71% of 290,000 active; AID 2451, 2010; also: nearly all actives have a fitted effect of over 55% in size
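Giardia FBPA (40 nM reagent) was preincubated 10 min at RT with compound (up to 57.5 uM final), then substrate plus GAPDH/TPI/NAD/arsenate coupling system with diaphorase/resazurin was added; resorufin fluorescence (525/598 nm) was read after 20 min.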
TbPYK inhibitor: qHTS of Trypanosoma Brucei Inhibitors; pyruvate kinase (Trypanosoma brucei), Q57TT1; TbPYK enzyme, Kinase-Glo Plus ATP luminescence, 45 min; Potency, µM (series often up to 76.8 µM), hits mostly inhibitors; 0.12% of 410,000 active; also: nearly all actives have a fitted effect of over 50% in size
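Luminescent Kinase-Glo Plus end-point after 45 min room-temperature reaction of T. brucei pyruvate kinase started with 130 uM ADP (final). Buffer TEA 50 mM pH 7.2 with KCl, MgCl2, BSA, Tween-20; titration-based qHTS with fitted concentration-effect curves.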
Shiga inhibitor: A qHTS for Small Molecule Inhibitors of Shiga Toxin | Vero cells, Shiga toxin protein synthesis inhibition reporter | inhibition, % at 38.7 µM | 9.2% of 290,000 active | AID 2315, 2010; in the data active = inhibition mostly above about 28%, no sharp cut-off; inactive = mostly below about 43%
Cycloheximide cs: Cycloheximide Counterscreen for Small Molecule Inhibitors of Shiga Toxin. cell reporter, cycloheximide protein synthesis inhibition counterscreen. 12% of 300,000 active. AID 2314, 2010. max response, %; in the data active = max response mostly above about 13%, no sharp cut-off; inactive = mostly below about 14%; also: read at 38.3 µM for the half of the compounds with a filed dose
LmPK inh: qHTS Assay for Inhibitors of Leishmania Mexicana Pyruvate Kinase (LmPK) | Q27686 | purified LmPK, Kinase-Glo ATP luminescence, 1 h | Potency, µM (top dose mostly 57.5 µM), actives largely listed as inhibitors | 0.37% of 290,000 active | AID 1721, 2009
Target sequence (Q27686 whole entry, looked up): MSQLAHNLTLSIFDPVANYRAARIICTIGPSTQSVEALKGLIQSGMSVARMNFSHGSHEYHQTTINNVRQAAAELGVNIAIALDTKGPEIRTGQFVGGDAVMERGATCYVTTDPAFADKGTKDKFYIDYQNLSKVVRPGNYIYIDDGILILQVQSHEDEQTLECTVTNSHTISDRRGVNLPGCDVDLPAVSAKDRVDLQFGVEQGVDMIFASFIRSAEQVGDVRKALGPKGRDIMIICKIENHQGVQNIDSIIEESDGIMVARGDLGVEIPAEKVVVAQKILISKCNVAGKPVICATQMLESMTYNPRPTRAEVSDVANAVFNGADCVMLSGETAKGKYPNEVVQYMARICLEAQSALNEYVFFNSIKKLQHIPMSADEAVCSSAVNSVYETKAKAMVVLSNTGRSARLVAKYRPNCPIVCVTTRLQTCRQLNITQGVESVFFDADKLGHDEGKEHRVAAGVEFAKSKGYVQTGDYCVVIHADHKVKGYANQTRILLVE
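Kinase-Glo luminescence read after 1 h RT reaction of 0.1 nM LmPK with 0.5 mM PEP and 0.1 mM ADP. Activity scaled between uninhibited and enzyme-free controls.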
Sm TGR block: qHTS Assay for the Inhibitors of Schistosoma Mansoni Peroxiredoxins | purified TGR, DTNB reduction, TNB absorbance 405 nm | Potency, µM (titrated, usually from 114 µM), usual class: inhibitors | 3% of 360,000 active | AID 485364, 2010; also: nearly all actives have a fitted effect of over 60% in size
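Kinetic colorimetric format: TGR-catalysed, NADPH-driven DTNB reduction monitored via TNB absorbance. Enzyme dispensed at 20 nM; compound exposure 15 min at room temperature before reaction start.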
A number is an active result. Unless noted, calls follow the shape of the dose curve; as a rule, active = well fitted curve in the direction sought with a large enough effect; inconclusive = small, poorly fitted or top-dose-only effect, or another doubt; inactive = no such curve, though single readings can be large; an effect the other way counts as inactive or inconclusive.

Screening O=C(Nc1ccc(F)cc1)NC1CCCCC1 returned FBPA Giardia inh inactive, TbPYK inhibitor inactive, Shiga inhibitor 79, Cycloheximide cs 37, LmPK inh inactive and Sm TGR block inactive.
Screening COc1cccc(C(=O)N2CCc3c([nH]c4ccccc34)C2c2ccc(SC)cc2)c1 (stereo not given) returned TbPYK inhibitor inactive and Sm TGR block inactive.
Screening CCC(C)(C)NC(=O)C(c1ccc(OC)cc1)N(C(=O)CCC(=O)Nc1cc(C)on1)c1ccc2c(c1)OCCO2 (stereo not given) returned FBPA Giardia inh inactive, TbPYK inhibitor inactive, Shiga inhibitor inactive, Cycloheximide cs inactive, LmPK inh inactive and Sm TGR block inactive.
Cc1nnc(SCc2nc3sc4c(c3c(=O)[nH]2)CCCC4)n(N)c1=O was read as FBPA Giardia inh inactive, TbPYK inhibitor inactive, Shiga inhibitor inactive, Cycloheximide cs inactive, LmPK inh inactive and Sm TGR block 14µM.
`CN1CCN(C2=C(Cl)C(=O)N(C3CCCCC3)C2=O)CC1` gave FBPA Giardia inh inactive, TbPYK inhibitor inactive, Shiga inhibitor inactive, Cycloheximide cs inactive, LmPK inh inactive and Sm TGR block inactive.
Screening O=[N+]([O-])c1ccc(/C=C/c2ccncc2)cc1 returned FBPA Giardia inh inactive, TbPYK inhibitor inactive, Shiga inhibitor 68.4, Cycloheximide cs 30.4, LmPK inh inactive and Sm TGR block inactive.
Screening CC1CCCC/C1=N\NC(=S)NCCc1ccccc1 (stereo not given) returned FBPA Giardia inh inactive, TbPYK inhibitor inactive, Shiga inhibitor 98, Cycloheximide cs 44, LmPK inh inactive and Sm TGR block inactive.
For Cc1cc(Nc2ccccc2Cl)n2nc(-c3ccco3)nc2n1 the results were TbPYK inhibitor inactive and Sm TGR block inconclusive.
C[C@H]1CN([C@@H](C)CO)C(=O)CCCn2cc(nn2)CO[C@@H]1CN(C)C(=O)Nc1ccc(N2CCCCC2)cc1 was read as TbPYK inhibitor inactive.
Cc1occc1C(=O)N/N=C/C(Br)=C/c1ccccc1 was read as FBPA Giardia inh inactive, TbPYK inhibitor inactive, Shiga inhibitor 85.5, Cycloheximide cs 38.9, LmPK inh inconclusive and Sm TGR block inconclusive.
Screening O=C(O)C1=C[C@@H](c2ccccc2)C[C@@H](OCc2ccc(CO)cc2)O1 returned FBPA Giardia inh inactive, TbPYK inhibitor inactive, Shiga inhibitor inactive, Cycloheximide cs inactive, LmPK inh inactive and Sm TGR block inconclusive.
Cc1ccc(NC(=O)Cn2sc3nc(C)cc(C)c3c2=O)c(Cl)c1 was read as FBPA Giardia inh inactive, TbPYK inhibitor 2.51µM, Shiga inhibitor inactive, Cycloheximide cs inactive, LmPK inh inactive and Sm TGR block inactive.
`O/C(=C\c1nc2ccccc2nc1/C=C(\O)c1ccccc1)c1ccccc1` gave FBPA Giardia inh 3.15µM, TbPYK inhibitor inactive, Shiga inhibitor 101.6, Cycloheximide cs 31.0, LmPK inh inconclusive and Sm TGR block inactive.
For CCC(=O)NCCc1nc2cc(NC(=O)Nc3ccccc3)ccc2n1C the results were FBPA Giardia inh inactive, TbPYK inhibitor inactive, Shiga inhibitor 43.1, Cycloheximide cs inactive, LmPK inh inactive and Sm TGR block inactive.
`Cc1c(O)c2ccccc2oc1=O` gave FBPA Giardia inh inactive, TbPYK inhibitor inactive, Shiga inhibitor inactive, Cycloheximide cs inactive, LmPK inh inactive and Sm TGR block inactive.
For CCOc1ccc2c(c1)c(=O)c(C(=O)c1ccc3c(c1)OCO3)cn2Cc1cccc(F)c1 the results were TbPYK inhibitor inactive and Sm TGR block inactive.
For CC(=O)Nc1ccc(N=Nc2c(C)[nH]n(C(N)=S)c2=O)cc1 the results were FBPA Giardia inh inactive, TbPYK inhibitor inactive, Shiga inhibitor 88, Cycloheximide cs 34, LmPK inh inactive and Sm TGR block inactive.
Screening O=S(=O)(c1ccccc1)N1CCC[C@@]2(CCN(Cc3nccs3)C2)C1 returned FBPA Giardia inh inactive and TbPYK inhibitor inactive.
